In ChEMBL document CHEMBL2218924, “A broad activity screen in support of a chemogenomic map for kinase signalling research and drug discovery” (Biochem J, 2013):

The compounds below were run against Tyrosine-protein kinase HCK (Homo sapiens) (UniProt P08631). Settings: at 10 µM.
Sequence of Tyrosine-protein kinase HCK (Homo sapiens) (P08631 2-526 limits assumed): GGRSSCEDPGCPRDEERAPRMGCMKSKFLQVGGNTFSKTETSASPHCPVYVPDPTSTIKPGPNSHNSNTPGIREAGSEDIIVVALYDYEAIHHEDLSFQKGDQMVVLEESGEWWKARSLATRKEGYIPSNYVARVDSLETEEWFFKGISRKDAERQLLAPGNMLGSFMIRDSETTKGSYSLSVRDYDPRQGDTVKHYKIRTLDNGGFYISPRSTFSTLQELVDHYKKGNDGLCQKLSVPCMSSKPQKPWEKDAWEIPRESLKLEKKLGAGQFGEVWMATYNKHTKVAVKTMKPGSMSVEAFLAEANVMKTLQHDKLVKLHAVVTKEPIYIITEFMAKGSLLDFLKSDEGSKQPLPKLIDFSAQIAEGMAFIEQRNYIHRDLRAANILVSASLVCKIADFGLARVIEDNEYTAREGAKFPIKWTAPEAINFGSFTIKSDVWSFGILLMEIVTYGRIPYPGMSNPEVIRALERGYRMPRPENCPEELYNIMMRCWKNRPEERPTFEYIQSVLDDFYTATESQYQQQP

SMILES | residual activity
CCN(CC)CCNC(=O)c1c(C)[nH]c(/C=C2\C(=O)Nc3ccc(Cl)cc32)c1C | 3%
CC(C)N(CCC(=O)c1ccc2ccccc2c1)Cc1ccccc1 | 64%
O=C(c1cc2cc(O)ccc2[nH]1)c1cc2cc(O)ccc2[nH]1 | 5%
COc1cc2nccc(Oc3ccc(NC(=S)NC(=O)c4ccccc4C)cc3)c2cc1OC | 1%
NC(=O)Nc1sc(-c2ccc(F)cc2)cc1C(N)=O | 6%
COc1ccc(Cl)cc1NC(=O)Nc1cc(C)nc2ccccc12 | 53%
O=C(NC(NC(=S)Nc1ccc(F)c([N+](=O)[O-])c1)C(Cl)(Cl)Cl)C(c1ccccc1)c1ccccc1 (centres undefined) | 38%
CCCCc1c(-c2ccc(OC)cc2)[nH]c2nccnc12 | 24%
CCN1/C(=C/C(C)=O)Sc2ccc(OC)cc21 | 71%
CCCC(=O)Oc1ccc2[nH]c(C(=O)c3cc4ccccc4[nH]3)cc2c1 | 36%
O=C1Nc2ccc(Cl)cc2/C1=C/c1cc(Cl)c(O)c(Cl)c1 | 15%
N#Cc1c(NC(=O)c2cccc3ccccc23)sc2c1CCCC2 | 55%

The compounds below were run against Tyrosine-protein kinase HCK (Homo sapiens) (UniProt P08631). Settings: at 1 µM.

SMILES | residual activity
CC(C)[C@H](CO)Nc1nc(Nc2cc(N)cc(Cl)c2)c2ncn(C(C)C)c2n1 | 50%
O=C1NC(=O)c2c1c1c3ccccc3[nH]c1n1cncc21 | 38%
Cc1cc(C)c(/C=C2\C(=O)Nc3ccccc32)[nH]1 | 63%
CN(C)S(=O)(=O)c1ccc2c(c1)/C(=C/c1cc3c([nH]1)CCCC3)C(=O)N2 | 73%
CC(C)(C)c1nc2c3ccc(F)cc3c3c(=O)[nH]ccc3c2[nH]1 | 68%
Nc1ncnc2c1c(-c1ccc(Oc3ccccc3)cc1)cn2C1CCCC1 | 1%
O=c1cc(N2CCOCC2)oc2c1ccc1ccccc12 | 101%
CC(C)c1nn(-c2c(Cl)cccc2Cl)c2nc(Cc3ccc(OCCO)cc3)[nH]c(=O)c12 | 98%
O=C1C(Cl)=C(N2C(=O)CCC2=O)C(=O)c2ccccc21 | 91%
N#C/C(=C1/Nc2ccccc2S1)c1ccnc(NCCc2cccnc2)n1 | 88%
O=C(CCCc1ccc(-c2ccccc2F)cc1)Nc1ccc(O)cc1 | 106%
CC(C)(C)n1nc(Cc2cccc3ccccc23)c2c(N)ncnc21 | 43%
c1ccc(-c2cnc(Nc3ccc(OCCN4CCCC4)cc3)s2)cc1 | 71%
O=C(O)/C=C/c1cc(Br)c(Br)c(Br)c1Br | 107%
Nc1ncnc2c1cnn2-c1ccccc1 | 96%
COc1ccc2c(c1)c(C1=C(c3c[nH]c4ccccc34)C(=O)NC1=O)cn2CCCN(C)C | 98%
CCN(CC)CCNC(=O)c1c(C)[nH]c(/C=C2\C(=O)Nc3ccc(Cl)cc32)c1C | 9%
O=C(c1cc2cc(O)ccc2[nH]1)c1cc2cc(O)ccc2[nH]1 | 8%
COc1cc2nccc(Oc3ccc(NC(=S)NC(=O)c4ccccc4C)cc3)c2cc1OC | 11%
NC(=O)Nc1sc(-c2ccc(F)cc2)cc1C(N)=O | 37%
COc1ccc(Cl)cc1NC(=O)Nc1cc(C)nc2ccccc12 | 100%
CCCCc1c(-c2ccc(OC)cc2)[nH]c2nccnc12 | 75%
CCCC(=O)Oc1ccc2[nH]c(C(=O)c3cc4ccccc4[nH]3)cc2c1 | 98%
O=C1Nc2ccc(Cl)cc2/C1=C/c1cc(Cl)c(O)c(Cl)c1 | 86%

Target: Tyrosine-protein kinase HCK (Homo sapiens) (UniProt P08631)
Settings: at 10 µM
Remark: another data set of the same source

SMILES | residual activity
O=c1cc(N2CCNCC2)oc2c(-c3ccccc3)cccc12 | 95%
CC(C)[C@H](CO)Nc1nc(Nc2cc(N)cc(Cl)c2)c2ncn(C(C)C)c2n1 | 9%
O=C1NC(=O)c2c1c1c3ccccc3[nH]c1n1cncc21 | 35%
Cc1cc(C)c(/C=C2\C(=O)Nc3ccccc32)[nH]1 | 40%
CN(C)S(=O)(=O)c1ccc2c(c1)/C(=C/c1cc3c([nH]1)CCCC3)C(=O)N2 | 74%
CC(C)(C)c1nc2c3ccc(F)cc3c3c(=O)[nH]ccc3c2[nH]1 | 60%
Nc1ncnc2c1c(-c1ccc(Oc3ccccc3)cc1)cn2C1CCCC1 | -2%
O=c1cc(N2CCOCC2)oc2c1ccc1ccccc12 | 110%
CC(C)c1nn(-c2c(Cl)cccc2Cl)c2nc(Cc3ccc(OCCO)cc3)[nH]c(=O)c12 | 86%
N#C/C(=C1/Nc2ccccc2S1)c1ccnc(NCCc2cccnc2)n1 | 68%
O=C(CCCc1ccc(-c2ccccc2F)cc1)Nc1ccc(O)cc1 | 89%
c1ccc(-c2cnc(Nc3ccc(OCCN4CCCC4)cc3)s2)cc1 | 11%
O=C(O)/C=C/c1cc(Br)c(Br)c(Br)c1Br | 106%
Nc1ncnc2c1cnn2-c1ccccc1 | 85%
COc1ccc2c(c1)c(C1=C(c3c[nH]c4ccccc34)C(=O)NC1=O)cn2CCCN(C)C | 72%
CCN(CC)CCNC(=O)c1c(C)[nH]c(/C=C2\C(=O)Nc3ccc(Cl)cc32)c1C | 0%
O=C(c1cc2cc(O)ccc2[nH]1)c1cc2cc(O)ccc2[nH]1 | 3%
COc1cc2nccc(Oc3ccc(NC(=S)NC(=O)c4ccccc4C)cc3)c2cc1OC | 3%
NC(=O)Nc1sc(-c2ccc(F)cc2)cc1C(N)=O | 7%
COc1ccc(Cl)cc1NC(=O)Nc1cc(C)nc2ccccc12 | 98%
CCCCc1c(-c2ccc(OC)cc2)[nH]c2nccnc12 | 81%
CCCC(=O)Oc1ccc2[nH]c(C(=O)c3cc4ccccc4[nH]3)cc2c1 | 94%
O=C1Nc2ccc(Cl)cc2/C1=C/c1cc(Cl)c(O)c(Cl)c1 | 53%
